Experiments:
Details in all cases: concentration: 1 μM, replicates: in singlicate; n = 1
ROCK1 = system: ROCK1
ROCK2 = system: ROCK2
ROS1 = system: ROS1
[1] = system: RPS6KA4(Kin.Dom.1-N-terminal)
[2] = system: RPS6KA4(Kin.Dom.2-C-terminal)
[3] = system: RPS6KA5(Kin.Dom.1-N-terminal)
[4] = system: RPS6KA5(Kin.Dom.2-C-terminal)
[5] = system: T1, RSK1(Kin.Dom.1-N-terminal)
T1 construct: gene RPS6KA1

[6] = system: T2, RSK1(Kin.Dom.2-C-terminal)
T2 construct: gene RPS6KA1

[7] = system: T3, RSK2(Kin.Dom.1-N-terminal)
T3 construct: gene RPS6KA3

[8] = system: T4, RSK2(Kin.Dom.2-C-terminal)
T4 construct: gene RPS6KA3

[9] = system: T5, RSK3(Kin.Dom.1-N-terminal)
T5 construct: gene RPS6KA2

[10] = system: T6, RSK3(Kin.Dom.2-C-terminal)
T6 construct: gene RPS6KA2

[11] = system: T7, RSK4(Kin.Dom.1-N-terminal)
T7 construct: gene RPS6KA6

[12] = system: T8, RSK4(Kin.Dom.2-C-terminal)
T8 construct: gene RPS6KA6

S6K1 = system: S6K1
SBK1 = system: SBK1
SGK2 = system: SGK2
SGK3 = system: SGK3
SGK = system: SGK
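Note: KINOMEscan kinase panel screen.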

SMILES | %Inh (ROCK1) | %Inh (ROCK2) | %Inh (ROS1) | %Inh [1] | %Inh [2] | %Inh [3] | %Inh [4] | %Inh [5] | %Inh [6] | %Inh [7] | %Inh [8] | %Inh [9] | %Inh [10] | %Inh [11] | %Inh [12] | %Inh (S6K1) | %Inh (SBK1) | %Inh (SGK2) | %Inh (SGK3) | %Inh (SGK)
CCn1c(-c2cccnc2O)nc2cnccc21 [SB-736715] | 11% | 0% | 0% | 0% | 0% | 0% | 0% | 0% | 0% | 4% | 1% | 0% | 13% | 0% | 15% | 5% | 0% | 0% | 0% | 0%
COc1ccc(Nc2nccc(NCCNC(=O)Nc3ccccc3F)n2)cc1 [GSK1379901] | 30% | 44% | 24% | 14% | 0% | 14% | 27% | 16% | 0% | 1% | 27% | 19% | 2% | 0% | 23% | 3% | 6% | 0% | 16% | 0%
Cn1cncc1-c1ccc2ncnc(Nc3ccc(OCc4ccccc4)cc3)c2c1 [GW320571] | 3% | 17% | 9% | 13% | 0% | 28% | 0% | 0% | 0% | 18% | 20% | 23% | 0% | 19% | 0% | 2% | 28% | 0% | 0% | 0%
C[C@@H]1CCCCN1c1cc(-c2ccc3c(N)n[nH]c3c2)nc(N)n1 [GSK2258759] | 0% | 0% | 5% | 4% | 0% | 14% | 10% | 5% | 14% | 0% | 0% | 0% | 19% | 0% | 24% | 0% | 0% | 0% | 3% | 0%
Cc1ccc(NC(=O)Nc2cccc(Cl)c2)cc1-c1ccc(C(=O)Nc2ccncc2)cc1 [GSK1398468] | 0% | 13% | 0% | 24% | 0% | 10% | 39% | 23% | 0% | 0% | 0% | 5% | 1% | 0% | 16% | 0% | 26% | 0% | 22% | 0%
O=C1NC(=O)C(N2CCc3ccccc32)=C1c1ccccc1Cl [SB-373598] | 4% | 0% | 22% | 41% | 0% | 7% | 10% | 0% | 14% | 65% | 2% | 0% | 1% | 3% | 6% | 0% | 69% | 2% | 3% | 0%
Cc1cccc(-c2nc(C)cc(Nc3ccncc3)n2)n1 [GSK257997] | 25% | 10% | 43% | 8% | 0% | 7% | 0% | 29% | 2% | 0% | 22% | 0% | 0% | 0% | 0% | 1% | 4% | 0% | 6% | 0%
CC(=O)Nc1nc2cnc(Nc3cc(NC(=O)c4cccc(CCC#N)c4)ccc3C)nc2s1 | 14% | 15% | 0% | 0% | 0% | 15% | 2% | 0% | 0% | 5% | 6% | 0% | 1% | 24% | 0% | 3% | 0% | 0% | 7% | 0%
COc1cccc(NC(=O)NC2CCN(c3ccnc(Nc4ccc(F)cc4)n3)C2)c1 (stereo not shown) [GSK1379721] | 0% | 5% | 0% | 0% | 0% | 0% | 12% | 15% | 25% | 4% | 30% | 5% | 2% | 0% | 0% | 0% | 2% | 0% | 0% | 5%
Cc1c(Cn2ccn3c(=O)cc(N4CCOCC4)nc23)cccc1C(F)(F)F [GSK2289044] | 0% | 0% | 8% | 0% | 0% | 6% | 11% | 0% | 0% | 0% | 23% | 0% | 6% | 0% | 11% | 0% | 14% | 0% | 4% | 0%
Cc1ccc(NC(=O)Nc2cc(C(C)(C)C)nn2-c2ccccc2)cc1 [GSK1014915] | 15% | 0% | 9% | 9% | 0% | 25% | 38% | 16% | 1% | 19% | 0% | 18% | 11% | 0% | 44% | 10% | 7% | 8% | 0% | 0%
